# Screens as filed in PubChem.
# Many of the other results were omitted from the sample, so hits are more common in it than they were.
# nsP2pro inh: CHIKV nsP2 protease inhibition, primary qHTS. Q8JUX6. FRET peptide cleavage, nsP2pro, fluorescence 1 h. Potency, µM (highest dose often 24.9 µM), for inactives: at the top dose activity change, negative = inhibition, usual class: inhibitors. 31,000 compounds, 1.1% hits. AID 1964107; calls by dose curve; note: nearly all actives have a fitted effect of over 60% in size
# Target sequence (Q8JUX6 whole entry, looked up): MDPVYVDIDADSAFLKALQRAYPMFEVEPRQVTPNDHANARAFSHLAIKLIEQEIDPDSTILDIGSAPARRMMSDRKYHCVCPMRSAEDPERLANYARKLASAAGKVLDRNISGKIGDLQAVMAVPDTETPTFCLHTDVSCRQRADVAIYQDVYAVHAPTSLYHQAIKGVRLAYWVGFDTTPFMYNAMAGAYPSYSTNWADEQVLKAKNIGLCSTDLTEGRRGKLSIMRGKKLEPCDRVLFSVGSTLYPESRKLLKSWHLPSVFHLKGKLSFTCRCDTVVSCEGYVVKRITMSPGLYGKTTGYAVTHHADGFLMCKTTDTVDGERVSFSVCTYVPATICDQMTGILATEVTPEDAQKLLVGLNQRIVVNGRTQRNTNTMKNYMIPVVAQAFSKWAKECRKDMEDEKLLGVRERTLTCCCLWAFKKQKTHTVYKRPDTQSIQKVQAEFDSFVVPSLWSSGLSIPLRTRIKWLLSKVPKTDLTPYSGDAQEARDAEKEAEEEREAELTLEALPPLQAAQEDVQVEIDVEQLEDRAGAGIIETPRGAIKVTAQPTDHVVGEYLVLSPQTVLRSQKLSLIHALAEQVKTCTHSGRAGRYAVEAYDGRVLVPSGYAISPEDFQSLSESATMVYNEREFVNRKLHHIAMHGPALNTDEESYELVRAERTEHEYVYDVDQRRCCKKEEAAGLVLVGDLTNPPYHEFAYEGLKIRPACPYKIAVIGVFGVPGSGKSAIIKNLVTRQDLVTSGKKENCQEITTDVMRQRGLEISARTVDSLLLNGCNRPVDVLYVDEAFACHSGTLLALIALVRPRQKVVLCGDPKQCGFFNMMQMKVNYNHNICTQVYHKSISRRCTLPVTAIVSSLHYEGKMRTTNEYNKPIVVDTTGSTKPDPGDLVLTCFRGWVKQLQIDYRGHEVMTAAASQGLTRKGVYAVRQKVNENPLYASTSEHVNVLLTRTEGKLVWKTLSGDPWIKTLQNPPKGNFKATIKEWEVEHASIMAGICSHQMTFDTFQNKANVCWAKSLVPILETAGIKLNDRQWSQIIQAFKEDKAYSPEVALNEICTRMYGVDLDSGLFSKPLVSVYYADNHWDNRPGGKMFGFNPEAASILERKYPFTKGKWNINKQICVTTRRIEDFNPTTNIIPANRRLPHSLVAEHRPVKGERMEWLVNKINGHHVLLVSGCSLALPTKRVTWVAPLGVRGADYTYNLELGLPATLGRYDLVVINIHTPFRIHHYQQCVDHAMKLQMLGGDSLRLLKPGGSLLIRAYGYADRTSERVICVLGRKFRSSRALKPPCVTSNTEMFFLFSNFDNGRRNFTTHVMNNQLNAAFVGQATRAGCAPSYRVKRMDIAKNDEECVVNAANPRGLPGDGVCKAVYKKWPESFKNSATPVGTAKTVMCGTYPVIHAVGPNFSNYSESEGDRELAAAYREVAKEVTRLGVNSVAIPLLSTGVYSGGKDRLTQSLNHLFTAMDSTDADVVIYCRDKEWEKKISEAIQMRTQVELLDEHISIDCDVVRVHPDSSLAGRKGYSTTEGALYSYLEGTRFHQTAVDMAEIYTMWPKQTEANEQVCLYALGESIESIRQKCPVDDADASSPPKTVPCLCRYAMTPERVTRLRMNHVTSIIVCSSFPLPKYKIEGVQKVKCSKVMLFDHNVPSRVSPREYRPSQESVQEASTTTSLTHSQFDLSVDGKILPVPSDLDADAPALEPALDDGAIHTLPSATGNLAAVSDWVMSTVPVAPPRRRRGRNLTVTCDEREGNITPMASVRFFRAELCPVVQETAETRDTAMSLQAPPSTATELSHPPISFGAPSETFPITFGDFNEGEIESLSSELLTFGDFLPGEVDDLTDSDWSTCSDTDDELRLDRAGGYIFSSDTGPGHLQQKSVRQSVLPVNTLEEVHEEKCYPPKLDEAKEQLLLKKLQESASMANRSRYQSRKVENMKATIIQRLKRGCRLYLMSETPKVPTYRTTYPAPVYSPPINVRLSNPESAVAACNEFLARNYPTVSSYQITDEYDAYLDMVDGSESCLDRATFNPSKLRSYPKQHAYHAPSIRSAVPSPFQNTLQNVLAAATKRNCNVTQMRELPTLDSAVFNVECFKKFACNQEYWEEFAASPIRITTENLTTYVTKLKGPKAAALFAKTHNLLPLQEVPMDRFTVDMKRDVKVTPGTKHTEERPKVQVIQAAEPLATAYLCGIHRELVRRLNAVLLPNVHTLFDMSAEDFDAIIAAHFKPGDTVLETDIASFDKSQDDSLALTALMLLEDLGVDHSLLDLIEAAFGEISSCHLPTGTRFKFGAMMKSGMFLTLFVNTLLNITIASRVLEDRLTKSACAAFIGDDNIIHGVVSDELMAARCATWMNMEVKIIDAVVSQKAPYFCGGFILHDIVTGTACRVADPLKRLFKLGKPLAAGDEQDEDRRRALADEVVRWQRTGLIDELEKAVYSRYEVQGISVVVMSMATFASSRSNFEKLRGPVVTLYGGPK
#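 Enzyme 150 nM, substrate 2.5 uM (both final); Tris-HCl 10 mM pH 8.0 + 0.01% Tween 20; cpd up to 25 uM, 7 pts; 15 min preinc., 1 h RT; fluorescence ex 525/em 598.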
# * = called active by the depositor; i = inactive; ! = not active in a repeat; [ ] = dose if it differs, or a comment. % is set by controls: 0 for no effect and ±100 for the full control effect; potency is the fitted concentration of half-maximal effect.
SMILES,nsP2pro inh
COc1ccc(NC(=O)N[C@@H]2C=C[C@@H](c3c(C)nn(CCC#N)c3C)C2)cc1,13µM*
COc1ccc2c(c1)C(C(=O)Nc1ccc(C)c([S+](=O)([O-])N3CCOCC3)c1)=CC(C)(C)CO2,1%
O=C(Cc1ccc(Cl)c(Cl)c1)Nc1ccc([S+](=O)([O-])Nc2nnc(-c3ccccn3)s2)cc1,i
O=C(NO)c1cnc(NC2(c3ccccc3)CC2)nc1,-7%
CCNC(=O)N[C@@H]1C=C[C@@H](c2c(C)nn(-c3ccc(C(F)(F)F)cc3)c2C)C1,11µM*
CSCCCN1CC[C@@H](NC(=O)c2ccncc2)[C@H](O)C1,-9%
CCOC(=O)NNc1ccc(N(CC)CC(C)O)nn1 (stereo not drawn),11µM*
CC(C)CN(Cc1cccnc1)C1CN(C(=O)CCc2nc3ccccc3s2)C1,i
Cc1cc(F)ccc1S(=O)(=O)Nc1cc2c(C(=O)O)c(C)oc2c2ccccc12,-25%
O=C(Nc1cccc(C(F)(F)F)c1)Nc1nnc(-c2ccncc2)s1,i
O=C(Cc1ccccn1)N1CCC(C(=O)N2CCC(c3nc4ncccc4[nH]3)CC2)CC1,i
COc1ccc(NC(=O)C(OC(=O)CNC(=O)c2ccccc2)c2ccccc2)c(C)c1 (stereo not drawn),-4%
CC[C@H](C)C(=O)O[C@H]1C[C@@H](C)C=C2C=C[C@H](C)[C@H](CC[C@@H]3C[C@@H](O)CC(=O)O3)[C@H]21,-13%
C=C(C)C(=O)OC1[C@@H]2C(=C)C(=O)O[C@@H]2C[C@@H](C)[C@@H]2C=CC(=O)[C@@]12C (stereo partly drawn),-7%
CC1=C(c2ccc(Cl)cc2)S(=O)(=O)N=C1N1CCC(C(=O)NCCc2ccco2)CC1,11µM*
Cc1cc(C)n2ncc(C(=O)Nc3ccc(C(C)(C)C)cc3)c2n1,-5%
O=S(=O)(Nc1nccs1)c1ccc(NCc2cccc(Cl)c2Cl)cc1,1%
c1ccc(-n2ccc(-c3nnc4n3CCCCC4)c2)cc1,13µM*
Fc1ccc(-c2nnc(CCCCSc3nnc(-c4cccc5ccccc45)o3)o2)cc1,-2%
COc1ccccc1OCC(=O)NCc1nc(-c2ccc(Cl)cc2)no1,-14%
CCN1CCN(c2ncc3c(n2)CCN(Cc2ccc(Br)s2)C3)CC1,46%
Cc1[nH]cnc1CN1CCc2c(c3ccccc3n2C)C1=O,-12%
COc1ccnc(NC(=S)N2CCN(c3cccc(Cl)c3Cl)CC2)c1,-8%
CCCCCCCC/C=C/CCCCCCCC(=O)O,-24%
Cc1ccnc(NC(=S)Nc2cccc(C(F)(F)F)c2)c1,2%
SMILES,nsP2pro inh
S=C(Nc1cc(Cl)ccn1)N1CCN(c2ccc(Cl)cc2Cl)CC1,0%
COc1cc(OC)c(C(CC(=O)N2CC(C)CC(C)C2)c2ccc3c(c2)OCO3)c(OCC#N)c1 (stereo not drawn),i
Cc1csc(NC(=O)c2nc3c(o2)CCN(Cc2ccccc2F)CC3)n1,13µM*
O=P(O)(O)OC1C(OP(=O)(O)O)C(OP(=O)(O)O)C(OP(=O)(O)O)C(OP(=O)(O)O)C1OP(=O)(O)O (stereo not drawn),-13%
COC(=O)[C@H](NC(=O)[C@@H]1C[C@H](NC(=O)Nc2ccc(OC)cc2)CN1C(=O)c1cccn1C)C(C)C,-11%
Cc1nn(C)cc1S(=O)(=O)NC(=O)c1ccc(-n2ccc(OCC(C)(C)C(F)(F)F)n2)nc1N1C[C@@H](C)CC1(C)C,-8%
CC(C)(C)[C@H](NC(=O)C(F)(F)F)C(=O)N1C[C@H]2[C@@H]([C@H]1C(=O)N[C@H](C#N)C[C@@H]1CCNC1=O)C2(C)C,-6%
COc1ccc(CNc2nc(-c3ccco3)nn2C(=O)c2ccccc2Cl)cc1,-22%
COc1ccccc1S(=O)(=O)Nc1cnccc1C(=O)Nc1nc(-c2ccccc2)cs1,i
CN1CCCC1c1nc(C2CN(S(=O)(=O)c3ccc(C#N)cc3)C2)no1 (stereo not drawn),36%
COC(=O)C1CCc2sc(NC(=O)Cc3ccccc3)c(C(=O)Nc3ccc(Cl)cc3)c21 (stereo not drawn),i
O=C(c1ccco1)n1nc(-c2ccccc2)nc1NCc1ccc(Cl)cc1,-14%
C[C@H](CCC(=O)NCC(=O)O)[C@H]1CC[C@H]2[C@@H]3[C@@H](O)C[C@@H]4C[C@H](O)CC[C@]4(C)[C@H]3CC[C@]12C,-19%
Cc1cc(-c2nnc3n2CCCCC3)c(C)n1-c1ccc(C(C)(C)C)cc1,i
COc1ccc(-n2c(-c3ccccc3F)nc3c(cnn3-c3ccc(C)cc3)c2=O)cc1,11µM*
C=C(C)C(=O)OC1CC(CO)CCC/C(CO)=C/C2OC(=O)C(=C)C21 (stereo not drawn),-20%
COc1cc(C2Oc3c(OC)cc(/C=C/C(=O)OC[C@H]4O[C@@H](OC(C)(C)C(=O)O)[C@H](O)[C@@H](O)[C@@H]4O)cc3C2CO)ccc1O (stereo partly drawn),-7%[10 µM]
COCC1CCCN(C(=O)c2cc(Cn3c(C)nc4ccccc43)[nH]n2)C1 (stereo not drawn),2%
CC(C)(C)OC(=O)N1CCN(c2ccc(NCc3ncc(-c4ccc(C#N)cc4)o3)cc2)CC1,i
COc1ccc2nc(S(=O)Cc3ncc(C)c(OC)c3C)[nH]c2c1 (stereo not drawn),10µM*!
Cc1ccc(CNC(=O)c2nc(SCc3ccc(F)cc3)ncc2Cl)cc1,-3%
CCCNC(=O)[C@H]1O[C@@H]1C(=O)N[C@H](C(=O)N1CCC[C@@H]1C(=O)O)[C@@H](C)CC,-18%
COc1ccc(CCNC(=O)c2cc3sccc3n2Cc2ccc(F)cc2)cc1OC,-7%
COc1ccc(C(=O)N2CC(=O)N(c3ccc(C)cc3)CC2C)c(OC)n1 (stereo not drawn),1%
COC(=O)[C@@H](N)CS,11µM*
SMILES,nsP2pro inh
CCOC(=O)[C@H]1O[C@H]1C(=O)N[C@@H](CC(C)C)C(=O)NCCC(C)C,7.1µM*
Cc1nc(NCc2ccc(-c3cccnc3)cc2)c2ccccc2n1,1%
Cc1c(C(=O)OC[C@H]2CCCO2)[nH]c2c1C(=O)CC(c1ccco1)C2 (stereo partly drawn),-3%
Cc1cc(=O)oc2c3c(ccc12)OCN(Cc1ccccc1Cl)C3,32%
Nc1cc(-c2nc(Nc3ccc(F)c(F)c3)c3ccccc3n2)ccn1,-14%
COc1ccc(-c2cc(=S)ss2)cc1,11µM*
C=CC1(C)CC(O)C(C(=C)C(=O)OC)C(O)C1C(=C)CO (stereo not drawn),-19%
CN(C)[C@@H]1C(=O)C(C(N)=O)=C(O)[C@@]2(O)C(=O)C3=C(O)c4c(O)c(NC(=O)CN5CCCC5)cc(F)c4C[C@H]3C[C@@H]12,-18%
CC(C)NCCCn1c(Sc2cc3c(cc2I)OCO3)nc2c(N)ncnc21,-2%
Cc1ccc(-c2ccccc2CN2CCN(C(=O)Nc3ccccc3)CC2)cc1Cl,-1%
CCO/N=C(\C(=O)N[C@@H]1C(=O)N2C(C(=O)O)=C(Sc3nc(-c4cc[n+](C)cc4)cs3)CS[C@H]12)c1nsc(NP(=O)(O)O)n1,11µM*
Cc1ccc(CNc2ncnc3ccc(-c4sc(C)nc4C)cc23)o1,-4%
